Measurements reported in ChEMBL document CHEMBL4513216, “Probing the Open Global Health Chemical Diversity Library for Multistage-Active Starting Points for Next-Generation Antimalarials” (ACS Infect Dis, 2020).
Screen size: about 69,000 compounds; about 8,600 (12%) showed an effect of 50% or more. Shown is part of a subset that was picked to be rich in strong results.

Each compound was assayed on Plasmodium berghei (assay: Screen against P. berghei liver stage (PbLuc), transformed with Luciferase, at 10uM). Conditions: tested at 10 uM.
Format: functional, HepG2

SMILES	INHIBITION
C1CCC(c2nnc3sc(C4CCOC4)nn23)C1 (centres undefined)	16.7%
Cc1nc(C)n(CC2CCCCN2Cc2nc(-c3ccco3)no2)n1 (centres undefined)	-12.915%
O=C(c1ccccc1)N1CCC[C@]2(C[C@@H](OCc3ccccn3)CO2)C1	49.7%
CC(C)N(C(=O)Cn1cc(Cl)cn1)c1ccccc1	21.8%
O=C(N1CCCC1)N1CCC(Nc2ccncn2)CC1	34.1%
COc1cccc(C2(C(=O)NC3CCc4nccn4C3)CCCC2)c1 (centres undefined)	34.6%
O=C(c1cnc(C2CC2)nc1O)N1CCN(Cc2ccccc2F)CC1	-0.554%
CCC(CC)C(=O)NC1CCCc2nc(N3CCOCC3)ncc21 (centres undefined)	7.52%
CN1CCCC(C(=O)N2CCC(Oc3ccccn3)CC2)C1 (centres undefined)	25.3%
c1ccc(Cn2cccn2)c(CN2CCC3(CCCNC3)C2)c1 (centres undefined)	4.87%
Fc1ccc(COCC2CCN(Cc3ccccn3)CC2)cc1	-56.4%
CC(C)NC(=O)C1CN(C(=O)Cc2ccccc2)CC12CCOCC2 (centres undefined)	53.4%
Cc1ccc(C(=O)CN(C2=NCCCCC2)c2ccccc2)cc1	44.1%
CCc1nnsc1C(=O)N1CCOC(c2nc(C)n[nH]2)C1 (centres undefined)	51.3%
COc1ncc(CN(C)C(C)c2cccnc2)cn1 (centres undefined)	5.85%
Cc1ccc(CNC(=O)CN(CCC(N)=O)c2ccc(F)cc2)cc1	16%
CCc1cc(N2CCN3CCCCC3C2)n2nccc2n1 (centres undefined)	30.9%
CCc1nnc(CN(C)c2nc(C(C)C)nc3c2cnn3C)o1	53.5%
COc1cc2c(c(OC)c1OC)CCN(CCn1cncn1)CC2	52.6%
COCCN1CCc2ncnc(NC3CC3)c2CC1	-31.1%
Cc1ccc(CN2Cc3nnn(C)c3C(COCc3ccccc3)C2)o1 (centres undefined)	28.4%
CC(C)(C(=O)N1CCC(CS(N)(=O)=O)CC1)c1ccccc1F	17.9%
O=C(CCc1cccnc1)N1CCC(c2cnccn2)CC1	15.9%
COCCNC(=O)Nc1ccc(F)c(C(N)=O)c1	39.8%
COCC(=O)N1CCC2(CC1)CC(=O)N(Cc1ccc(Cl)cc1)C2	14%
Cc1ccccc1C1(CNC(=O)c2cccc(S(C)(=O)=O)c2)CC1	-8.22%

SMILES	INHIBITION
Cn1c(N2CC[C@H](O)C2)nc2cc(C(N)=O)ccc21	14.3%
O=C(c1c[nH]cn1)N1CCOCC2(C1)CN(c1ccccc1)C(=O)CO2 (centres undefined)	8.52%
CN(Cc1cccc2cnccc12)C(=O)CCc1n[nH]c2c1CCCC2	34.9%
CC(C)c1nc(CNCC2CCCN2c2cccnn2)cs1 (centres undefined)	-16.8%
CC(COc1ccc(F)cc1F)NC(=O)NCCN1CCOCC1 (centres undefined)	-32.4%
CC(NC(=O)CCc1ccsc1)c1ccc2c(c1)NC(=O)CO2 (centres undefined)	1.223%
Cn1cnc2c1C(C(=O)N1CCCO1)N(C(=O)c1ccccc1)CC2 (centres undefined)	70.4%
CN(C)c1ncc(C2Nc3ccccc3C3=NCCCN32)cn1 (centres undefined)	9.93%
Cc1nnc(NC(=O)CSCc2cc(=O)n3ccccc3n2)s1	27.5%
CN1C(=N)NC(=O)/C1=C\c1ccc(-c2ccc(F)cc2)o1	19.3%
O=C(NCC1CC1)C1CN(Cc2ccncc2)Cc2ccnn2C1 (centres undefined)	-2.35%
Nc1cc(CC2COc3ccccc3C2)ccn1 (centres undefined)	57.9%
CCC(C)S(=O)(=O)N1CCc2nc(C3CCNCC3)ncc2C1 (centres undefined)	57.5%
O=C(Nc1ccc(F)cc1)N1CCC2(CCC(=O)N(C3CC3)C2)CC1	31.6%
COc1ccc(C(=O)N2C[C@@H](O)[C@H](NCc3ncccc3C)C2)cc1	31.45%
CN1CCN(CC(C)(C)C)CC1CCO (centres undefined)	-1.26%
CCC(=O)N1CCN(S(=O)(=O)c2cccc(F)c2)[C@H]2CS(=O)(=O)C[C@H]21	32.2%
Cc1cc(N2CCN(C(=O)[C@@H]3C[C@H]4C=C[C@@H]3C4)CC2)cc(C)n1	-1.84%
Cc1nc(C(=O)N2CCCC(c3cc(C(F)(F)F)[nH]n3)C2)c[nH]1 (centres undefined)	33.8%
CC(C)CS(=O)(=O)N1C[C@@H]2C[C@H](C(=O)N3CCN(C)CC3)[C@H](C1)O2	-1.28%
COc1ccc(CNc2c(N3CCN(C)CC3)c(=O)c2=O)cc1	31.8%
O=C(NCCCNc1ccc(C(F)(F)F)cn1)c1ccc2c(c1)OCO2	60.5%
COc1c(C(=O)NCc2cnn(C)c2C)nnn1Cc1ccccc1	40.8%
CCc1ccc2c(c1)C(CCNC(=O)Cc1ccc(F)cc1)C(=O)N2 (centres undefined)	53.6%
Cc1cccc(CN2CCc3nnc(CO)n3CC2)n1	27.4%
O=C(O)c1c(-c2cncnc2)ncc2c1CCN(Cc1cccnc1)C2	96.1%

SMILES	INHIBITION
CCn1nnc2c1C(COCCN(C)C)CN(S(C)(=O)=O)C2 (centres undefined)	43.8%
COc1cccc(N2CCN(Cc3ccc4[nH]ccc4c3)CC2=O)c1	10.2%
O=C(COc1ccccc1)N1C[C@@H](O)[C@H](N2CCCC2)C1	37%
Cc1cccc(C(=O)N2CCN(C)CC2)c1NC(=O)c1ccncc1	52.6%
Cc1cc(C(=O)N2CCO[C@H]3[C@H](OCCN(C)C)CC[C@@H]32)c(C)[nH]1	24.3%
Cc1cccc(N2CCN(c3ccn4c(=O)[nH]nc4n3)CC2)c1C	65.8%
COc1ccccc1N1CCN(Cc2nccc(OC)c2OC)CC1=O	40.7%
Cc1ccc(-c2noc([C@@H]3Cc4nc[nH]c4CN3)n2)cc1	36.2%
CCS(=O)(=O)N1Cc2ccccc2CC1C(=O)OCc1c(C)noc1C (centres undefined)	-16.3%
Cc1oc(-c2cccc(F)c2F)nc1CN(C)CCO	11.3%
O=C(c1ccccn1)N1CCn2cnc(COCC3CC3)c2C1	19.7%
CCN(C)CC1CCN(C(=O)Nc2ccc(-c3csnn3)cc2)C1 (centres undefined)	-32.3%
CCOC(=O)N1CCC(Oc2ccc(C(F)(F)F)cn2)CC1	-16.4%
Cc1cc(C(=O)Nc2n[nH]c(C3CC3)n2)c2c(C)noc2n1	6.83%
COc1ccc(S(=O)(=O)C(F)(F)F)cc1NC(=O)CSC	63.7%
Cc1cc(C(=O)NCc2ccnc(OCC(F)(F)F)c2)no1	-10.45%
Cc1noc(CCCC(=O)N2CCCCC2CNS(C)(=O)=O)n1 (centres undefined)	49.7%
O=C(c1nccc2ccccc12)N1CCCCC1Cn1cccn1 (centres undefined)	3.73%
CN(C)C(=O)Cc1nc(CN2CCCCC2Cn2cncn2)cs1 (centres undefined)	19.1%
COC(=O)[C@@H]1CCCN1C(=O)c1cn(CCCc2ccccc2)nn1	2.4%
CC(O)CNC(=O)NCc1cccnc1OC1CCCC1 (centres undefined)	22.7%
CC(C)N1CC(C(=O)NCc2ccnc(-n3cccn3)c2)CC1=O (centres undefined)	-28%
Cc1cc(C(=O)N2CCC3(CCNCC3)CC2)c2cccc(C)c2n1	18.4%
CC(=O)N1CCC(NC(=O)c2cc(S(N)(=O)=O)ccc2C)CC1	-21.3%
COc1c(C2CCCN2C(=O)c2nccnc2N)c(C)nn1C (centres undefined)	14.1%
CN(CCS(=O)(=O)c1cc(Cl)ccc1Cl)CC(=O)Nc1cccc(F)c1	59.4%

SMILES	INHIBITION
COc1cc(CN(C)C(C)c2ccccn2)cc2c1OCO2 (centres undefined)	58.6%
O=C(c1ccncc1)N1CCCC1c1cccc(Br)c1 (centres undefined)	15.1%
CC(C)(CO)Nc1cc(-c2cn[nH]c2)ncn1	56%
COc1ccc(-c2nnc(SC(C)C(=O)NCC(C)C)[nH]2)c(OC)c1 (centres undefined)	64%
COc1nc2c(cc1C(=O)NC(C)Cc1cc(C)n[nH]1)CCC2 (centres undefined)	-37.9%
CNC(=O)[C@@H]1C[C@H]2CN(Cc3csc(C)n3)C[C@H]2N1C(C)C	42.4%
Cc1nn(C)c2cnn(Cc3ccc(C(=O)NCC4CC4)o3)c12	38.3%
Cc1cnc(N2C[C@@H]3CCN(CC(=O)N(C)C)C(=O)[C@H]3C2)nc1	-61.9%
Cc1cc(C(=O)N2CCn3cc(CN4CCCC4)nc3C2)no1	13.6%
Cn1cnnc1C1CCCN(C(=O)NCc2cc[nH]n2)C1 (centres undefined)	50.4%
CCS(=O)(=O)N1Cc2ncn(CC3CC3)c2C(COC)C1 (centres undefined)	11.5%
CC(C)CN1CC(O)CN(C(=O)c2cccc(C(F)(F)F)c2)CC1=O (centres undefined)	45.7%
c1ccc(NCc2ccsc2)c(Cn2cncn2)c1	3.41%
c1nc(N2CCCC2)ncc1CN1CCCC(CN2CCCCC2)C1 (centres undefined)	21.1%
COc1cc(NC(=O)C2CC(=O)N(c3cccc(F)c3)C2)ncn1 (centres undefined)	6.34%
NC(=O)COc1ccc(CN2CCC3(CC2)[C@H](O)C[C@@H]3O)cc1Cl	28.7%
COCCN1CCCC2(CCN(Cc3noc(C4CCCC4)n3)C2)C1=O (centres undefined)	9.56%
CNc1ncc(CN(C)c2nc(C)c3ccc(S(C)(=O)=O)cc3n2)cn1	-9.54%
CCC(CC)N(C)S(=O)(=O)c1ccc(CCNC(C)=O)s1	-79.8%
O=C1CN(C(=O)c2cc3ccc(Br)cc3[nH]2)CCN1	-56.7%
O=C(NCc1ccccc1)N1C[C@@H]2C[C@H](C(=O)N3CCCC3)[C@H](C1)O2	15.3%
COCC(=O)N1CCN(C)C(=O)C(Cc2ccc(-c3cccs3)cc2)C1 (centres undefined)	6.26%
Cc1cc(C)c(C#N)c(NCCn2cnnc2C(C)C)n1	58.9%
CCc1nc(CC)n(CC(=O)NCc2ccccc2C)n1	37.6%
O=C(c1[nH]nc(C2CC2)c1Cl)N1CCN(S(=O)(=O)c2ccccc2)CC1	77.6%
Cc1nn(CCC(=O)N2CCCC(OCc3cccnc3)C2)c(C)c1C (centres undefined)	41.2%
